Screen size: about 5,500 compounds; about 2,000 (36%) were called active. Inconclusive results (about 18%) are left out. Rule as the data show it: active = normalized growth mostly below about 0.91 (no sharp cut-off); inconclusive = no clear call, values can overlap the other calls; inactive = mostly above about 0.92. The list shows a part of the results.
Assay: chemical genetic growth profiling, strain panel (AID 1159580);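 also: tested at 20 µM; growth read once vehicle control cultures reached saturation at 30 °C; 1 = growth at the plate median or of vehicle wells; lower values mean less growth of the strain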
Settings: S. cerevisiae deletion strains, growth OD

Measured: normalized growth

NC1CCN(O)C1=O (stereo not given)
inactive: locus YAL013W, strain DEP1, stronger effect = lower value 1.02 | locus YAL040C, strain CLN3, stronger effect = lower value 1.02 | locus YCL061C, strain MRC1 (second series), stronger effect = lower value 1.02 | locus YDR363W, strain ESC2, stronger effect = lower value 0.986 | locus YER002W, strain NOP16, stronger effect = lower value 1.01 | locus YGR078C, strain PAC10, stronger effect = lower value 1.02 | locus YNL175C, strain NOP13, stronger effect = lower value 1.01 | locus YNL197C, strain WHI3, stronger effect = lower value 0.997 | locus YNL224C, strain SQS1, stronger effect = lower value 1.02 | locus YOR083W, strain WHI5 (second series), stronger effect = lower value 0.985

Reference: PubChem BioAssay AID1159580 (chemical genetic matrix, 2015)
